Compound activity from PubChem BioAssay.
Shown are actives, neighbours in structure and some others; about 2.2% of the full set was active somewhere.
VLA-4 inh = inhibition in a human VLA-4 binding assay; P13612; VLA-4 expressing cells, ligand binding flow cytometry; inhibition, % (about 7 µM as worked out from the volumes in the protocol); 330,000 compounds, 0.2% hits; AID 2557; in the data active means inhibition above about 50%
V-ATPase pH = regulators of yeast V-ATPase proton transport; S. cerevisiae, pHLuorin cytosolic pH fluorescence; response, % at 10 µM; 350,000 compounds, 0.37% hits; in the data active means response mostly above about 7.3%, no sharp cut-off; inactive means mostly below about 5.4%; further: actives read high
HTR2A ag = agonists of mouse serotonin 5-HT2A receptor (HTR2A); P35363; CHO-K1 mHTR2A beta-arrestin complementation, luminescence; percent of 30 µM serotonin response; activation, % at 7.6 µM; 360,000 compounds, 0.66% hits;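 active means activation above a run cutoff, the mean activation of all tested compounds plus 3 SD, cut at about 14% in these data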;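 further: 0% = plate median of compound wells and 100% = 30 µM serotonin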
Exocytosis inh = lytic granule exocytosis inhibition | TALL-104 LAMP-1 surface exposure, flow cytometry; cells stimulated with thapsigargin and PMA | inhibition, % at 10 µM | 360,000 compounds, 0.66% hits | AID 651702;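 active means inhibition above about 55%, limit read from the data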
MEX-5 binding = C. elegans MEX-5 TCR-2 RNA binding activity; MEX-5/FITC-TCR2 RNA binding, fluorescence polarization; stronger effect = lower value; activity score (negative = inhibition of binding), % at 10 µM; 300,000 compounds, 0.38% hits;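 active means inhibition past about -25% in most replicates, and total fluorescence under double the plate's negative control median, limit read from the data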;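 further: 0% = DMSO and -100% = 5 µM competing unlabeled TCR2 RNA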
Target sequence (Q9XUB2 whole entry, looked up): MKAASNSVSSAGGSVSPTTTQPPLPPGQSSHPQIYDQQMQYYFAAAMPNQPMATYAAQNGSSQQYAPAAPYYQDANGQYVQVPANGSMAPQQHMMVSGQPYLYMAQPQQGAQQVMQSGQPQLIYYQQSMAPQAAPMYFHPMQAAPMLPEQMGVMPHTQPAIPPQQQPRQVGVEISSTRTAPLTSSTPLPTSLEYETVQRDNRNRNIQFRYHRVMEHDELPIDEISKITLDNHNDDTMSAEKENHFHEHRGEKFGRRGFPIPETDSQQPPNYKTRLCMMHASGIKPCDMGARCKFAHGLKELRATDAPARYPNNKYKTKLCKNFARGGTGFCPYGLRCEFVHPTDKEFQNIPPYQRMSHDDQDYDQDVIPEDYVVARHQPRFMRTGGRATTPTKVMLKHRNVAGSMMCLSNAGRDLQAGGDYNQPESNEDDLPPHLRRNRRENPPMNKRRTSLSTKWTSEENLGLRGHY
JMJD2C inh = inhibitors of human GASC-1 (JMJD2C) demethylase. 330,000 compounds, 0.069% hits. inhibition, % at 2.35 µM. Q9H3R0. GST-JMJD2C(1-420) H3K9me3 demethylation, DELFIA europium;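 active means more than half of a compound's replicate wells show inhibition beyond 50%, single wells judged on their own value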;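 further: signal counts dimethyl H3K9 product captured on neutravidin plate; 0% = median of DMSO wells and 100% = 0.3 times that DMSO median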
VLA-4 allo CP = confirmation of allosteric modulators of human VLA-4 integrin; shares compounds with VLA-4 inh; U937 cells, HUTS-21 LIBS mAb binding, flow cytometry; LDV ligand present at threefold Kd; inhibition, % at 6.7 µM; 1,300 compounds, 2% hits; AID 2813; in the data active means inhibition above about 40%;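 further: 0% = ligand without compound and 100% = no ligand background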
An asterisk follows results filed as active; i = inactive; ? = inconclusive; nt = no result shown.

SMILES | VLA-4 inh | V-ATPase pH | HTR2A ag | Exocytosis inh | MEX-5 binding | JMJD2C inh | others
Cc1nn(-c2ccccc2)c(N2CCCC2)c1/C=N/NC(=O)c1ccccc1O | -15 | -2 | 1 | 2 | -2 | -8
O=C(COC(=O)c1c(Cl)cccc1Cl)NC1CCCCCCC1 | 6 | 1 | 0 | -2 | nt | 4 | VLA-4 allo CP=1
CCCSc1nnc(N2C(=O)C(O)=C(C(=O)c3ccco3)C2c2ccccc2F)s1 (centres undefined) | 24 | 4 | 7 | 4 | ? | 11
Cc1ccc(C)c(S(=O)(=O)N2CCN(C(=O)c3ccccn3)CC2)c1 | -3 | 1 | 1 | -5 | nt | nt
O=c1c2[nH]c3ccc(Br)cc3c2ncn1CCCn1ccnc1 | 3 | 2 | -1 | 3 | 0 | 10 | VLA-4 allo CP=7
N=C(N)N=Nc1c(O)[nH]c2ccc(Br)cc12 | 53* | 0 | -1 | 0 | -13 | 15 | VLA-4 allo CP=0
COc1ccc(NC(=O)Cn2cc(C(C)=O)c3ccccc32)cc1 | 7 | 4 | 8 | -8 | -2 | -1 | VLA-4 allo CP=3
Cc1cn([C@H]2C[C@H](O)[C@@H](CNC/C=C/c3ccccc3[N+](=O)[O-])O2)c(=O)[nH]c1=O | nt | 0 | -7 | -7 | nt | nt
CCN(C[C@H]1N[C@@](Cc2ccccc2)(C(=O)OC)[C@H]2C(=O)N(Cc3ccccc3)C(=O)[C@@H]12)S(=O)(=O)c1ccc(C(C)(C)C)cc1 | -15 | 3 | 8 | -3 | nt | 1 | VLA-4 allo CP=15
O=C(NCc1ccccc1F)C1CCN(C(=O)c2sccc2-n2cccc2)CC1 | 111* | 1 | -1 | -5 | 0 | -3 | VLA-4 allo CP=9
CCOc1cccc(CN2CCCC(N3CCc4ccccc4C3)C2)c1O (centres undefined) | -4 | 3 | -2 | -2 | 1 | -1
CCOc1ccc(N(CC(=O)N2CCCCCC2)S(=O)(=O)c2ccc(C)cc2)cc1 | 2 | 1 | -6 | -1 | 2 | -34
O=C(Nc1ccccc1-c1nnc(SCc2ccc(Cl)cc2)o1)c1ccccc1 | -2 | -3 | -4 | -2 | -1 | -9
Oc1ccc(C=NNC(=S)Nc2ccccc2)nc1 | nt | 1 | 4 | 0 | nt | nt
Cc1cccn2c(=O)c(/C=C(\C#N)C(N)=O)c(N3CCN(c4cccc(Cl)c4)CC3)nc12 | 12 | -1 | 6 | -16 | 0 | 4
CSc1ccccc1C(=O)C1CCCN(S(=O)(=O)N(C)C)C1 (centres undefined) | 52* | -1 | -1 | -2 | 1 | -1 | VLA-4 allo CP=-10
Cc1cc(C(=O)Nc2ccccc2Cl)n(-c2ccccc2)n1 | 0 | 2 | 8 | -6 | -2 | -10
O=C1CN(C(=O)/C=C/c2cc(Br)ccc2F)CCN1 | 3 | -3 | 2 | -2 | 0 | 1
CC1CCCCC1NC(=O)COC(=O)c1ccccn1 (centres undefined) | -9 | 1 | -1 | -2 | -1 | 16
Cc1ccc(S(=O)(=O)N2CCOCC2)cc1C(=O)Nc1ccc(C(N)=O)cc1 | -12 | 16* | 10 | -4 | -2 | -8
COc1ccc(C(CNC(=O)c2cccc(S(=O)(=O)N(C)c3ccccc3)c2)N2CCCC2)cc1 (centres undefined) | 13 | -3 | -11 | -1 | nt | 5
O=c1c2[nH]c3ccc(F)cc3c2ncn1C1CCCCC1 | 96* | 2 | 6 | -2 | -1 | 14 | VLA-4 allo CP=6
Cc1ccc(NS(=O)(=O)c2ccc3c(c2)CC(=O)N3)cc1F | 41 | -3 | 4 | -2 | nt | 9 | VLA-4 allo CP=3
CCOC(=O)CSc1ccc2nnc(-c3cccs3)n2n1 | 51* | -3 | 5 | 0 | 3 | -15 | VLA-4 allo CP=16
Cc1ccc(NC(=O)NCC2CCN(Cc3cccc(Cl)c3)CC2)cc1Cl | 11 | -2 | -4 | 44 | nt | -3
SMILES | VLA-4 inh | V-ATPase pH | HTR2A ag | Exocytosis inh | MEX-5 binding | JMJD2C inh | others
CC(C)n1cc(CN2CCCC(C(=O)Nc3ccccc3Oc3cccnc3)C2)cn1 (centres undefined) | 10 | 1 | 2 | -2 | 1 | 0
CCOc1cc(C(=O)N/N=C/C(Br)=C/c2ccccc2)cc(OCC)c1OCC | 51* | 0 | -3 | 1 | 2 | 11 | VLA-4 allo CP=18
O=C(COc1cccnc1[N+](=O)[O-])NCc1ccccc1 | 1 | -2 | 2 | 1 | -3 | -22
O=C(N[C@H]1C/C=C\C[C@H](CC(=O)N(CCO)Cc2ccccc2)C(=O)NC[C@H](c2ccccc2)OC1=O)OCC1c2ccccc2-c2ccccc21 | 4 | 2 | -7 | -1 | nt | -5
CC(C)C(NS(=O)(=O)c1ccc2c(c1)C(C)(C)C(=O)N2C)C(=O)NCc1ccccc1Cl (centres undefined) | 74* | 1 | -1 | 1 | 0 | -5 | VLA-4 allo CP=-15
Cc1cccc(C)c1NC(=O)Cn1cc(C=O)c2ccccc21 | 5 | 5 | 8 | -5 | 0 | 1 | VLA-4 allo CP=8
CCC(=O)NC(=S)Nc1ccccc1C(=O)NC1CCCCC1 | 44 | 2 | 1 | -3 | 3 | -6 | VLA-4 allo CP=7
O=C1CCC(NC(=O)c2ccccc2)C(=O)N1 (centres undefined) | 11 | 1 | 3 | 8 | 3 | 0
Cc1ccc(C)c(N/C(N)=N/c2nc(C)cc(C)n2)c1 | 54* | 0 | -11 | -1 | 0 | -3 | VLA-4 allo CP=3
CCc1nc2c(OCc3ccc(Cl)cc3Cl)cccn2c1N(C)C(=O)c1ccccc1F | nt | nt | -2 | 5 | nt | nt
COc1cc2c(cc1O)[C@@H]1Cc3cc(OC)c(OC)cc3C(C2)N1C | -8 | -1 | -3 | -3 | 3 | -2
CCN(CC)C(=O)c1cc(-c2ccc3c(c2)OCO3)on1 | 55* | 2 | 2 | -7 | 1 | 41 | VLA-4 allo CP=-6
CC(OC(=O)C(C)N1C(=O)C2C3C=CC(C4CC34)C2C1=O)C(=O)c1ccccc1 (centres undefined) | 58* | 0 | 1 | -2 | 1 | 1 | VLA-4 allo CP=-12
COc1ccc(Nc2nnc(SCC(=O)/C=C3/N(C)c4ccccc4C3(C)C)s2)cc1 | -129 | 7 | -5 | 4 | 0 | -14
O=C(O)c1ccc2c(c1)C(=O)N(CCC1=CCCCC1)C2=O | 28 | 1 | 7 | 2 | 0 | 101*
O=C(c1ccc(-n2ccnc2)cc1)N1CCCC(CO)(Cc2cccc(Cl)c2)C1 (centres undefined) | 15 | -3 | -5 | -3 | 3 | -2
CCC(=O)c1cn(CC(=O)Nc2cccc(OC)c2)c2ccccc12 | 11 | -1 | -3 | -3 | -3 | 0 | VLA-4 allo CP=6
C/C(=N\NC(=O)Cc1c(C)[nH][nH]c1=O)c1ccc2ccccc2c1 | 61* | nt | nt | nt | -2 | -2 | VLA-4 allo CP=-16
CCCCn1c(N)c(N(CC(C)C)C(=O)c2ccc(OCc3c(C)noc3C)cc2)c(=O)[nH]c1=O | -10 | -1 | 2 | 4 | 0 | 68
O=C(Nc1cccc(NC(=O)c2cc([N+](=O)[O-])ccc2Cl)n1)c1cc([N+](=O)[O-])ccc1Cl | 20 | -7 | 21* | -11 | -1 | -34
CCN(CC(=O)Nc1ccc(NC(C)=O)cc1)C(=O)/C=C/c1ccco1 | 9 | -2 | 2 | -1 | 0 | -2
